{
  "source": "PubChem BioAssay AID1788",
  "about": "(Vanderbilt High Throughput Screening Facility, 2009)",
  "test_system": "Phorbol Ester (mouse)",
  "test": "PubChem AID 1788",
  "settings": "MDS Pharma lead profiling panel, radioligand binding, at 10 µM, hits give high values",
  "note": "A number with no mark means an inactive call. How the calls were made is not given here.",
  "data": [
    {"smiles": "CCOC(=O)N1CCC(NCCNC(=O)c2ccccc2C)CC1", "values": [
      {"measurement": "inhibition", "value": 25, "unit": "%"}
    ]}
  ]
}
